The panel holds about 83,000 compounds, 20% with a hit somewhere; the sample as a whole holds those more often.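 Values shown are percent growth following 48 h exposure of cells in 96-well plates to a single concentration of compound; below 10 was considered active.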 Values without a mark were called inactive. Calls of active or inactive are those of the source.

The record followed here is PubChem BioAssay (NCI).

Some test systems named below: SK-MEL-2 melanoma; EKVX NSCLC; SN12C renal; UO-31 renal; TK-10 renal; ACHN renal; A498 renal; CCRF-CEM leukemia; MOLT-4 leukemia; SR leukemia; RPMI-8226 leukemia; OVCAR-8 ovarian; OVCAR-5 ovarian; OVCAR-4 ovarian; SK-OV-3 ovarian; IGROV1 ovarian; OVCAR-3 ovarian; HS 578T breast; NCI/ADR-RES ovarian; CAKI-1 renal.
Holding throughout (assay): NCI-60 one-dose screen, 48 h (100 = growth as untreated, 0 = no growth, -100 = all killed)
Holding throughout (details): 10 µM

Regarding `CCOC(=O)c1cc(C(=O)c2cc(OC)c(OC)c(OC)c2)n2c1ccc1c3cccnc3ccc12`, the growth with SK-MEL-2 melanoma is 40.6%; with EKVX NSCLC it was 93.3%; in the experiment with SN12C renal, 78.7%; in the experiment on UO-31 renal, 69%; in the experiment with TK-10 renal, 85.3%; in the experiment with ACHN renal, 76.2%. Also, the growth in the experiment with A498 renal is 60.6%; in the experiment with CCRF-CEM leukemia, 62.7%; with MOLT-4 leukemia it was 31.4%; in the experiment on SR leukemia it was 17.5%; in the experiment on RPMI-8226 leukemia it was 61.8%; in the experiment on OVCAR-8 ovarian, 56.2%. Besides, the growth with OVCAR-5 ovarian was 91.9%; with OVCAR-4 ovarian, 89.7%; with SK-OV-3 ovarian, 78.1%; in the experiment on IGROV1 ovarian, 67.8%; with OVCAR-3 ovarian, 61.5%; in the experiment on HS 578T breast it was 72.8%. For the same compound, the growth with NCI/ADR-RES ovarian is 33.9%.
In the case of `c1cnc2[nH]cc(-c3nc(-c4ccsc4)cs3)c2c1`, the growth is 102% in the experiment on SK-MEL-2 melanoma; 42.6% in the experiment on EKVX NSCLC; 92% with SN12C renal; 62.7% in the experiment on UO-31 renal; 138% in the experiment on TK-10 renal; 85.3% in the experiment with ACHN renal. Further, the growth is 96.3% with CAKI-1 renal; 79.6% in the experiment on MOLT-4 leukemia; 96.9% in the experiment on OVCAR-8 ovarian; 111% with OVCAR-5 ovarian; 93% in the experiment on OVCAR-4 ovarian; 92.8% in the experiment with SK-OV-3 ovarian. In addition, the growth in the experiment on IGROV1 ovarian is 70.8%; with OVCAR-3 ovarian it was 84.2%; in the experiment with NCI/ADR-RES ovarian it was 101%.
`CN(C)CCCSc1ccccc1NC1=C(Cl)C(=O)C(Nc2ccccc2SCCCN(C)C)=C(Cl)C1=O`: the growth is 43.8% in the experiment on SK-MEL-2 melanoma; 67.5% in the experiment with EKVX NSCLC; -61.2% (active) with SN12C renal; 35% with UO-31 renal; 13.8% in the experiment on TK-10 renal; -20.6% (active) in the experiment on ACHN renal. The growth was 105% in the experiment on A498 renal; -15.2% (active) with CCRF-CEM leukemia; -34% (active) in the experiment with MOLT-4 leukemia; 2.97% (active) with SR leukemia; 45.8% with RPMI-8226 leukemia; -26.5% (active) in the experiment on OVCAR-8 ovarian. The growth in the experiment on OVCAR-5 ovarian is 33.4%; in the experiment with OVCAR-4 ovarian, -95.3% (active); in the experiment with SK-OV-3 ovarian, 93.6%; in the experiment with IGROV1 ovarian it was -63.5% (active); in the experiment on OVCAR-3 ovarian, -93% (active); in the experiment with HS 578T breast it was 87.1%. Besides, the growth in the experiment on NCI/ADR-RES ovarian is 72.4%.
On to `COc1cc2c3c(n([C@@H]4CCOC4)c(=O)c2cc1OC)-c1cc2c(cc1C3=O)OCO2`, for which the growth was 94% in the experiment on SK-MEL-2 melanoma; 64.2% with EKVX NSCLC; 18.3% in the experiment on SN12C renal; 5.77% (active) with UO-31 renal; 99.7% in the experiment with TK-10 renal; 0.739% (active) in the experiment with ACHN renal. Also, the growth in the experiment with CAKI-1 renal was 23.2%; in the experiment on MOLT-4 leukemia it was 20.4%; with SR leukemia it was 15.1%; with OVCAR-8 ovarian, 36.7%; in the experiment with OVCAR-5 ovarian, 77%; in the experiment on OVCAR-4 ovarian, 72.2%. Further, the growth in the experiment on SK-OV-3 ovarian is 24.7%; with IGROV1 ovarian it was 67.8%; in the experiment with OVCAR-3 ovarian, 52.3%; with HS 578T breast it was 109%; in the experiment with NCI/ADR-RES ovarian, 30.1%.
`Nc1ncnc2c1ncn2C1(CO)OCC(O)C(O)C1O` (stereo unspecified): the growth in the experiment with SK-MEL-2 melanoma is 93.5%; with EKVX NSCLC it was 100%; in the experiment with SN12C renal, 103%; in the experiment with UO-31 renal, 87.9%; with TK-10 renal it was 87.3%; in the experiment with ACHN renal, 107%. Besides, the growth with A498 renal was 108%; in the experiment on CCRF-CEM leukemia, 101%; in the experiment with MOLT-4 leukemia, 105%; in the experiment on SR leukemia it was 109%; in the experiment on RPMI-8226 leukemia, 104%; in the experiment on OVCAR-8 ovarian it was 102%. For the same compound, the growth in the experiment with OVCAR-5 ovarian was 109%; in the experiment on OVCAR-4 ovarian it was 111%; in the experiment on SK-OV-3 ovarian, 98.2%; in the experiment on IGROV1 ovarian, 105%; with OVCAR-3 ovarian, 103%; with HS 578T breast it was 104%. Also, the growth in the experiment on NCI/ADR-RES ovarian was 98.6%.
For the compound `COc1cc(-c2nn(-c3cccc(NC(=O)NCCNS(=O)(=O)c4ccc(Cl)cc4)c3)cc2-c2ccncc2)ccc1Cl`, the growth with SK-MEL-2 melanoma was 2.83% (active); with EKVX NSCLC, 29.8%; in the experiment with SN12C renal it was 35.5%; in the experiment on UO-31 renal, 21.1%; in the experiment with TK-10 renal, 5.09% (active); in the experiment with ACHN renal, 11.3%. Besides, the growth with A498 renal was -10.5% (active); in the experiment on CCRF-CEM leukemia, 9.85% (active); with MOLT-4 leukemia, 12.1%; in the experiment with SR leukemia, 1.18% (active); in the experiment on RPMI-8226 leukemia, -2.02% (active); with OVCAR-8 ovarian, 8.88% (active). The growth in the experiment on OVCAR-5 ovarian is 27.9%; in the experiment on OVCAR-4 ovarian, 33.3%; in the experiment with SK-OV-3 ovarian it was 19.3%; in the experiment on IGROV1 ovarian it was 25.2%; with OVCAR-3 ovarian, 2.8% (active); in the experiment with HS 578T breast, 18.8%. Further, the growth with NCI/ADR-RES ovarian was 71%.
As for `Cc1ccc(S(=O)(=O)N(C)CCCCCC(=O)O)cc1`, the growth is 99.9% in the experiment with SK-MEL-2 melanoma; 95.9% with EKVX NSCLC; 106% in the experiment on SN12C renal; 88.3% in the experiment on UO-31 renal; 89.4% with TK-10 renal; 102% in the experiment with ACHN renal. The growth in the experiment on A498 renal was 110%; in the experiment on CCRF-CEM leukemia, 110%; in the experiment on MOLT-4 leukemia, 95.1%; in the experiment with SR leukemia, 101%; in the experiment with RPMI-8226 leukemia, 113%; with OVCAR-8 ovarian, 103%. The growth with OVCAR-5 ovarian is 101%; in the experiment on OVCAR-4 ovarian, 106%; in the experiment on SK-OV-3 ovarian, 112%; in the experiment on IGROV1 ovarian it was 99.4%; in the experiment with OVCAR-3 ovarian, 106%; with HS 578T breast, 108%. In the experiment on NCI/ADR-RES ovarian, the growth is 98.6%.
For the compound `COc1cc(-c2nn(-c3cccc(NC(=O)CCN4CCN(c5ccccc5)CC4)c3)cc2-c2ccncc2)ccc1Cl`, the growth is -0.713% (active) in the experiment with SK-MEL-2 melanoma; 38.1% in the experiment on EKVX NSCLC; 32.4% in the experiment with SN12C renal; 37.8% with UO-31 renal; 23.5% in the experiment with TK-10 renal; 18% with ACHN renal. In addition, the growth was 5.91% (active) with A498 renal; 17.8% in the experiment on CCRF-CEM leukemia; 15.4% in the experiment with MOLT-4 leukemia; 4.54% (active) with SR leukemia; 20.6% in the experiment on RPMI-8226 leukemia; 22.6% in the experiment with OVCAR-8 ovarian. Also, the growth in the experiment with OVCAR-5 ovarian was 47.5%; with OVCAR-4 ovarian it was 34%; in the experiment with SK-OV-3 ovarian, 26.7%; in the experiment with IGROV1 ovarian, 32.7%; in the experiment on OVCAR-3 ovarian, 16.2%; in the experiment with HS 578T breast, 31.8%. Besides, in the experiment on NCI/ADR-RES ovarian, the growth is 21%.
